This is an account of results in PMC7862700, “An all-to-all approach to the identification of sequence-specific readers for epigenetic DNA modifications on cytosine”.

Common to all, as to experiment: DAPPL (digital affinity profiling via proximity ligation, sequencing); 10 mM Tris-HCl pH 7.5, 50 mM NaCl, 1 mM DTT, 4% glycerol, room temperature, 30 min; GST-TFs on glutathione beads, 16-mer random dsDNA library, 0.1% formaldehyde crosslink after washing; high values mean tight binding
Holding throughout (settings): protein: recombinant; tags: N-terminal GST; dsDNA, one strand shown

Experiment [1] deals with CRX (Homo sapiens, UniProt O43186 1-299). The procedure, abridged:
(§1)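 A tag-only sample was pooled with DNA-barcoded human transcription factors that had been expressed in yeast as GST fusions and captured on glutathione beads. The pools were incubated for 30 min at room temperature with 200 nmole of a random double-stranded 16-mer DNA library in Tris/NaCl/DTT/glycerol buffer, then washed, crosslinked with 0.1% formaldehyde, proximity-ligated (BsaI/T4 ligase, 1 h, 37 °C), PCR-amplified and sequenced on an Illumina NextSeq500. Binding signal is each hexamer's read frequency for a factor divided by its frequency for the tag-only sample.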

For experiment [2], the target named is T1, ERF (Homo sapiens, UniProt P50548 1-548).
T1 sequence: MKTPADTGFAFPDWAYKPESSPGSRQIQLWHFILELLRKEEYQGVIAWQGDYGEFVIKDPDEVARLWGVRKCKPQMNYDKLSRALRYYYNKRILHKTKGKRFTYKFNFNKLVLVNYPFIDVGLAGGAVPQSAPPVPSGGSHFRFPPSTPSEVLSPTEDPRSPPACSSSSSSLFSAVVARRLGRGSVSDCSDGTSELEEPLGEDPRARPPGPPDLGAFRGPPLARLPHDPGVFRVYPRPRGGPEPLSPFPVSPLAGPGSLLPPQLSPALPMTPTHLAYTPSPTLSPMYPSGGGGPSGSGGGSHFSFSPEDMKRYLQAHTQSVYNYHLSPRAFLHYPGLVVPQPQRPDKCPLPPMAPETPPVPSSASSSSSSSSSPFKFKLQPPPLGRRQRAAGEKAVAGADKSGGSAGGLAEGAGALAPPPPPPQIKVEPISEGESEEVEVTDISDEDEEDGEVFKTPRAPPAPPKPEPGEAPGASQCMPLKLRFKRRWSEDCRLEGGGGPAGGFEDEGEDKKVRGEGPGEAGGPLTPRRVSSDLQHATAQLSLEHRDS
The procedure, abridged: as §1

The target in experiment [3] is T2, ETV3L (Homo sapiens, UniProt Q6ZN32 1-361).
T2 sequence: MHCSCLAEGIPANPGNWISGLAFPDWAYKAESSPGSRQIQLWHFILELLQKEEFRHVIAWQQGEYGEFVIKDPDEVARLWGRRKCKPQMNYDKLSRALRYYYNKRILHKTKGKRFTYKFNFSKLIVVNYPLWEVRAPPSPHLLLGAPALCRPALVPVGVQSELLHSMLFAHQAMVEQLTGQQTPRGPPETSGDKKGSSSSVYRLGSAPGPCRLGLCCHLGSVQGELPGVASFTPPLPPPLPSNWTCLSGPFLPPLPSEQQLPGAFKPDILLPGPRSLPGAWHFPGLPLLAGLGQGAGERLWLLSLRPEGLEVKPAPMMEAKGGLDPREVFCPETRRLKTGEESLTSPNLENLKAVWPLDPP
The procedure, abridged: as §1

Experiment [4] concerns the target T3, ETS2 (Homo sapiens, UniProt P15036 1-469).
T3 sequence: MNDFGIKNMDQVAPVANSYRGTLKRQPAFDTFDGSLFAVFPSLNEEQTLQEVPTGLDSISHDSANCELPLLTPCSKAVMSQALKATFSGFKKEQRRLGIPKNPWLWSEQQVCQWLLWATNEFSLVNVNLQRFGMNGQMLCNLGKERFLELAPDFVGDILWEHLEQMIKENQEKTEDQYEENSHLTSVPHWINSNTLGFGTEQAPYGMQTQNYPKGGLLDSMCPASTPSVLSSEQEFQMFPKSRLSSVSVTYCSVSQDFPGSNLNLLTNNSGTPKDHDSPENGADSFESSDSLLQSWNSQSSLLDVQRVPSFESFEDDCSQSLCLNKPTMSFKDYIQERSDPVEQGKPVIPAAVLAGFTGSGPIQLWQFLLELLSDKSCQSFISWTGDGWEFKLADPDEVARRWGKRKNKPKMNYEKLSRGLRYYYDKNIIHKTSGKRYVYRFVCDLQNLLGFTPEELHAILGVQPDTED
In short, it runs like this:
as §1

In experiment [5] the target is T4, SPDEF (Homo sapiens, UniProt O95238 1-335).
T4 sequence: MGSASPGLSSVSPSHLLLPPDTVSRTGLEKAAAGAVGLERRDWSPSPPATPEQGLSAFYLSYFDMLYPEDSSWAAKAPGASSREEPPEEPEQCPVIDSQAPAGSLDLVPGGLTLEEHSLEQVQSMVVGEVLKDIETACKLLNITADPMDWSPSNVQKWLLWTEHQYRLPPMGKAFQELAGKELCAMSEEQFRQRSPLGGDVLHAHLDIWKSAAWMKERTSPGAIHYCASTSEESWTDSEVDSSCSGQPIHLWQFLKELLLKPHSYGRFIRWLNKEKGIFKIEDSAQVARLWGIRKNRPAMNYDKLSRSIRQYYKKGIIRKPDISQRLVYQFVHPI
In short, it runs like this: as §1

Experiment [6] deals with T5, ETV7 (Homo sapiens, UniProt Q9Y603 1-341).
T5 sequence: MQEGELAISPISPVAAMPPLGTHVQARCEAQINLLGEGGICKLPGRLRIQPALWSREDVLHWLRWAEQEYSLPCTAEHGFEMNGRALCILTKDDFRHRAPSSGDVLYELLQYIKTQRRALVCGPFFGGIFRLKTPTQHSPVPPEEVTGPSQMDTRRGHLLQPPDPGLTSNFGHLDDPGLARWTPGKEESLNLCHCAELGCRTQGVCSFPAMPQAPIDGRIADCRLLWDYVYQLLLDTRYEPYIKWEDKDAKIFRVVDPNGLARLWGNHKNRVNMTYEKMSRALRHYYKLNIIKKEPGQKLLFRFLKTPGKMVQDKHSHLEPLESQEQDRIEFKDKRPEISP
The procedure, abridged:
as §1

In experiment [7] the target is T6, ELF5 (Homo sapiens, UniProt Q9UKW6-2 1-255).
T6 sequence: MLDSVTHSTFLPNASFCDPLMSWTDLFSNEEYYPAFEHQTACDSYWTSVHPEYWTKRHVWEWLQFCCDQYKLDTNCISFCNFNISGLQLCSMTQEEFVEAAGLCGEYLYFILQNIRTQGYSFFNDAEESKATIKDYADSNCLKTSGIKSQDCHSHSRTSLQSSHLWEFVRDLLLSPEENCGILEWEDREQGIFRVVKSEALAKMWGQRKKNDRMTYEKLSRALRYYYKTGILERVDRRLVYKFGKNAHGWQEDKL
In short, it runs like this:
as §1

Experiment [8] concerns the target T7, ETV3 (Homo sapiens, UniProt P41162-2 1-143).
T7 sequence: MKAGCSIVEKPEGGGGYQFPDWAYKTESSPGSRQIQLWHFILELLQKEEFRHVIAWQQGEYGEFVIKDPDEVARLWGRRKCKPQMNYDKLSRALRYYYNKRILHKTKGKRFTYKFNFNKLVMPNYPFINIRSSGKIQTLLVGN
In short, it runs like this:
as §1

The target in experiment [9] is ETV6 (Homo sapiens, UniProt P41212 1-452). The procedure, abridged:
as §1

Chain of ETV6 (P41212 whole entry): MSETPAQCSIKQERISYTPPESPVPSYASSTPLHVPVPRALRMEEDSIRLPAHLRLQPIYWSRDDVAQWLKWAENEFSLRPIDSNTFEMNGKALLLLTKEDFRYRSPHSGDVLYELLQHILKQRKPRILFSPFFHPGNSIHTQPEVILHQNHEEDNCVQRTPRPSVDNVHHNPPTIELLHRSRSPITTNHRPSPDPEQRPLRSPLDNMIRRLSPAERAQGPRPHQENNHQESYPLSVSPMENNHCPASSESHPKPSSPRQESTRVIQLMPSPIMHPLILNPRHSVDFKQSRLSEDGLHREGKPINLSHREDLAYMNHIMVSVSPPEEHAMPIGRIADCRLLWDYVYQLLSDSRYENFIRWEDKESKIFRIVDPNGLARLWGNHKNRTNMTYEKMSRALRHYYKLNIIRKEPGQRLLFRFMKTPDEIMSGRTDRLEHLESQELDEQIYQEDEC
Chain of CRX (O43186 whole entry, the tested form may be a part): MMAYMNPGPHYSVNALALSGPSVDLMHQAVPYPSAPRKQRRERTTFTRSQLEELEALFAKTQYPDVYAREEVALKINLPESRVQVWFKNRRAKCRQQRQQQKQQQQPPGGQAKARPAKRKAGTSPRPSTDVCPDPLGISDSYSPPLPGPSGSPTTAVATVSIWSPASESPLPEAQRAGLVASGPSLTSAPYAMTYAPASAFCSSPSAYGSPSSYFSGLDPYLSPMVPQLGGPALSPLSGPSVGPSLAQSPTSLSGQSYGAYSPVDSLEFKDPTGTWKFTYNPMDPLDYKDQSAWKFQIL

Turning to AGAATA, the binding signal in [1] was 1.42 fold enrichment (6-mer frequency, TF over GST control); in experiment [2], 1.03 fold enrichment (6-mer frequency, TF over GST control); in [3] it was 1.04 fold enrichment (6-mer frequency, TF over GST control); in experiment [4], 1 fold enrichment (6-mer frequency, TF over GST control); in experiment [5] it was 1.04 fold enrichment (6-mer frequency, TF over GST control); in [6] it was 1.08 fold enrichment (6-mer frequency, TF over GST control). Besides, the binding signal is 1.04 fold enrichment (6-mer frequency, TF over GST control) in experiment [7]; 1.04 fold enrichment (6-mer frequency, TF over GST control) in experiment [8]; 1.07 fold enrichment (6-mer frequency, TF over GST control) in experiment [9].
